Results published in PubChem BioAssay AID1159580 (chemical genetic matrix, 2015).
Several values for one entry are separate records, joined by “and”; a condition that tells them apart may be missing. Equal values may be shown once. Hit rate of the full screen: of about 5,500 compounds, about 2,000 (36%) were called active. About 18% were inconclusive and are not listed. No stated cut-off is given here; in the data, active means normalized growth mostly below about 0.91 (no sharp cut-off); inconclusive means no clear call, values can overlap the other calls; inactive means mostly above about 0.92. The list shows a part of the results.

Experiment: chemical genetic growth profiling, strain panel (AID 1159580);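 further: tested at 20 µM; growth read once vehicle control cultures reached saturation at 30 °C; 1 = growth at the plate median or of vehicle wells; lower values mean less growth of the strain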
Details: S. cerevisiae deletion strains, growth OD

Measured: normalized growth

CC1(C)C2CC(=O)O[C@@]3(C)C4=CC(=O)O[C@@H](c5ccoc5)[C@]4(C)CCC3[C@@]2(C)C=C[C@H]1O (stereo partly drawn)
inactive: locus YAL013W, strain DEP1, active compounds read low 0.997 | locus YAL021C, strain ccr4, active compounds read low 0.993 | locus YAL026C, strain drs2, active compounds read low 0.98 | locus YAL030W, strain snc1, active compounds read low 0.978 | locus YBL061C, strain skt5, active compounds read low 0.986 | locus YBR009C, strain hhf1, active compounds read low 0.991 | locus YBR021W, strain FUR4, active compounds read low 1.01 | locus YBR023C, strain chs3, active compounds read low 0.97 | locus YBR171W, strain sec66, active compounds read low 0.966 | locus YBR229C, strain ROT2, active compounds read low 1.01 | locus YBR231C, strain swc5, active compounds read low 0.985 | locus YBR279W, strain paf1, active compounds read low 0.985 | locus YCL011C, strain gbp2, active compounds read low 0.967 | locus YCL016C, strain dcc1, active compounds read low 1.01 | locus YCL029C, strain bik1, active compounds read low 0.989 | locus YCL061C, strain MRC1, active compounds read low 0.999 | locus YCL069W, strain vba3, active compounds read low 0.971 | locus YCR088W, strain abp1, active compounds read low 0.974 | locus YDL005C, strain med2, active compounds read low 0.975 | locus YDL035C, strain GPR1, active compounds read low 1.03 | locus YDL040C, strain nat1, active compounds read low 0.974 | locus YDL074C, strain BRE1, active compounds read low 1.01 | locus YDL101C, strain DUN1, active compounds read low 0.999 | locus YDL134C, strain PPH21, active compounds read low 1.01 | locus YDL185W, strain tfp1, active compounds read low 0.999 | locus YDL192W, strain arf1, active compounds read low 0.988 | locus YDR001C, strain nth1, active compounds read low 0.99 | locus YDR069C, strain doa4, active compounds read low 0.98 | locus YDR101C, strain arx1, active compounds read low 1 | locus YDR137W, strain rgp1, active compounds read low 1.01 | locus YDR159W, strain sac3, active compounds read low 0.953 | locus YDR162C, strain NBP2, active compounds read low 0.998 | locus YDR195W, strain ref2 0.961 | locus YDR297W, strain sur2, active compounds read low 0.983 | locus YDR318W, strain mcm21, active compounds read low 0.989 | locus YDR334W, strain swr1, active compounds read low 0.981 | locus YDR335W, strain msn5, active compounds read low 0.979 | locus YDR388W, active compounds read low 0.99 | locus YDR392W, strain spt3, active compounds read low 0.984 | locus YDR502C, strain sam2, active compounds read low 0.998 | locus YEL003W, strain gim4, active compounds read low 0.978 | locus YEL037C, strain rad23, active compounds read low 0.984 | locus YEL061C, strain CIN8 (second series), active compounds read low 0.972 | locus YER015W, strain faa2, active compounds read low 0.975 | locus YER016W, strain bim1, active compounds read low 0.988 | locus YER110C, active compounds read low 0.983 | locus YER111C, strain swi4, active compounds read low 0.975 | locus YER155C, strain BEM2 (second series), active compounds read low 1 | locus YER155C, strain BEM2, active compounds read low 1.01 | locus YER167W, strain BCK2, active compounds read low 1.02 | locus YFR010W, strain ubp6, active compounds read low 0.971 | locus YGL078C, strain dbp3, active compounds read low 0.982 | locus YGL086W, strain mad1, active compounds read low 0.988 | locus YGL167C, strain pmr1, active compounds read low 0.989 | locus YGL173C, strain kem1, active compounds read low 0.98 | locus YGL227W, strain vid30, active compounds read low 0.98 | locus YGL240W, strain doc1, active compounds read low 0.968 | locus YGL248W, strain PDE1, active compounds read low 1 | locus YGL253W, strain hxk2, active compounds read low 0.948 | locus YGR078C, strain PAC10, active compounds read low 1 | locus YGR135W, strain pre9, active compounds read low 0.969 | locus YGR252W, strain gcn5, active compounds read low 0.97 | locus YHR013C, strain ard1, active compounds read low 0.973 | locus YHR027C, strain rpn1, active compounds read low 0.983 | locus YHR030C, strain SLT2, active compounds read low 1.01 and 0.99 | locus YHR079C, strain IRE1 (second series), active compounds read low 0.988 | locus YHR079C, strain IRE1, active compounds read low 0.987 | locus YHR094C, strain hxt1, active compounds read low 0.987 | locus YHR129C, strain ARP1, active compounds read low 1.01 | locus YHR142W, strain chs7, active compounds read low 0.964 | locus YHR200W, strain rpn10, active compounds read low 0.989 | locus YIL066C, strain RNR3, active compounds read low 1.02 | locus YIL073C, strain SPO22, active compounds read low 0.988 | locus YIL125W, strain kgd1, active compounds read low 0.991 | locus YIR030C, strain dcg1, active compounds read low 0.975 | locus YJL092W, strain hpr5, active compounds read low 0.971 | locus YJL095W, strain BCK1 (second series), active compounds read low 0.982 | locus YJL095W, strain BCK1, active compounds read low 0.986 and 0.978 | locus YJL115W, strain asf1, active compounds read low 0.987 | locus YJL129C, strain trk1, active compounds read low 0.956 | locus YJL134W, strain LCB3, active compounds read low 1.01 | locus YJL154C, strain vps35, active compounds read low 0.99 | locus YJL164C, strain tpk1, active compounds read low 1.01 | locus YJL166W, strain qcr8, active compounds read low 0.98 | locus YJL168C, strain set2, active compounds read low 0.98 | locus YJL187C, strain SWE1 (second series), active compounds read low 0.997 | locus YJL187C, strain SWE1, active compounds read low 0.983 | locus YJR043C, strain POL32, active compounds read low 1.03 | locus YJR066W, strain TOR1, active compounds read low 0.946 | locus YKL009W, strain mrt4, active compounds read low 0.985 | locus YKL068W, active compounds read low 1 | locus YKL085W, strain MDH1 (second series), active compounds read low 0.993 | locus YKL085W, strain MDH1, active compounds read low 0.993 | locus YKL160W, strain elf1, active compounds read low 1.02 | locus YKR001C, strain vps1, active compounds read low 0.997 | locus YKR026C, strain gcn3, active compounds read low 0.977 | locus YKR091W, strain srl3, active compounds read low 0.983 | locus YLL001W, strain dnm1, active compounds read low 1 | locus YLL026W, active compounds read low 0.971 | locus YLL041C, strain sdh2, active compounds read low 0.976 | locus YLR027C, strain aat2, active compounds read low 0.968 | locus YLR039C, strain RIC1, active compounds read low 0.952 | locus YLR058C, strain SHM2, active compounds read low 1.01 | locus YLR102C, strain apc9, active compounds read low 0.982 | locus YLR113W, strain HOG1, active compounds read low 0.969 | locus YLR221C, strain rsa3, active compounds read low 0.975 | locus YLR258W, strain gsy2, active compounds read low 0.98 | locus YLR262C, strain YPT6 (second series), active compounds read low 1.01 | locus YLR268W, strain sec22, active compounds read low 1.01 | locus YLR320W, strain mms22, active compounds read low 0.993 | locus YLR330W, strain CHS5, active compounds read low 1.01 | locus YLR342W, strain FKS1, active compounds read low 0.977 | locus YLR357W, strain rsc2, active compounds read low 1 | locus YLR370C, strain arc18, active compounds read low 0.958 | locus YLR371W, strain rom2, active compounds read low 0.992 | locus YLR384C, strain iki3, active compounds read low 0.986 | locus YLR418C, strain cdc73, active compounds read low 0.955 | locus YML016C, strain PPZ1, active compounds read low 1.01 | locus YML032C, strain rad52, active compounds read low 1 | locus YML120C, strain ndi1, active compounds read low 0.959 | locus YML124C, strain tub3, active compounds read low 0.983 | locus YMR058W, strain fet3, active compounds read low 0.986 | locus YMR078C, strain ctf18, active compounds read low 0.985 | locus YMR125W, strain sto1, active compounds read low 0.993 | locus YMR129W, active compounds read low 0.992 | locus YMR205C, strain PFK2, active compounds read low 1.04 | locus YMR223W, strain ubp8, active compounds read low 0.971 | locus YMR231W, strain pep5, active compounds read low 0.948 | locus YMR263W, strain SAP30, active compounds read low 1.02 | locus YMR307W, strain GAS1, active compounds read low 0.922 | locus YNL067W, strain RPL9B, active compounds read low 0.999 | locus YNL071W, strain lat1, active compounds read low 0.987 | locus YNL153C, strain GIM3, active compounds read low 1 | locus YNL183C, strain NPR1, active compounds read low 0.962 | locus YNL209W, strain ssb2, active compounds read low 1.01 | locus YNL233W, strain BNI4, active compounds read low 0.992 | locus YNL248C, strain rpa49, active compounds read low 0.98 | locus YNL250W, strain rad50, active compounds read low 0.984 | locus YNL271C, strain bni1, active compounds read low 0.995 | locus YNL298W, strain CLA4, active compounds read low 1 | locus YNL307C, strain MCK1, active compounds read low 0.991 | locus YNL322C, strain KRE1 (second series), active compounds read low 0.962 | locus YNR049C, strain mso1, active compounds read low 0.981 | locus YNR052C, strain pop2, active compounds read low 0.983 | locus YOL006C, strain TOP1, active compounds read low 1.03 | locus YOL012C, strain htz1 0.912 | locus YOL147C, strain pex11, active compounds read low 0.989 | locus YOR001W, strain rrp6, active compounds read low 0.95 | locus YOR061W, strain CKA2, active compounds read low 1.01 | locus YOR069W, strain VPS5, active compounds read low 1 | locus YOR070C, strain gyp1, active compounds read low 0.984 | locus YOR080W, strain dia2, active compounds read low 0.963 | locus YOR083W, strain WHI5, active compounds read low 1.02 | locus YOR106W, strain vam3, active compounds read low 0.989 | locus YOR136W, strain idh2, active compounds read low 0.998 | locus YOR144C, strain elg1, active compounds read low 0.993 | locus YOR184W, strain ser1, active compounds read low 1.02 | locus YOR231W, strain MKK1, active compounds read low 0.998 | locus YOR265W, strain rbl2, active compounds read low 0.966 | locus YOR270C, strain vph1, active compounds read low 0.951 | locus YOR290C, strain snf2, active compounds read low 0.974 | locus YOR316C, strain cot1, active compounds read low 0.981 | locus YPL051W, strain arl3, active compounds read low 0.987 | locus YPL078C, strain atp4, active compounds read low 1.01 | locus YPL106C, strain sse1, active compounds read low 1.02 | locus YPL240C, strain hsp82, active compounds read low 0.967 | locus YPL241C, strain CIN2, active compounds read low 1.01 | locus YPL256C, strain CLN2, active compounds read low 0.967 | locus YPR119W, strain clb2, active compounds read low 0.981 | locus YPR141C, strain kar3, active compounds read low 0.987 | locus YPR163C, strain tif3, active compounds read low 0.994 | locus YPR167C, strain met16, active compounds read low 0.983 | strain wtn01, active compounds read low 1.02
